# The list is not random: actives were taken first. Their share in the collection is about 2.4%.
# CHRM1 PAM – potentiates human M1 receptor response to acetylcholine | activation, % at 3 µM | P11229 | 360,000 tested, 0.088% active | CHO-K1 hM1, Fluo-8 calcium fluorescence, ACh EC20; 0% = ACh EC20, 100% = maximal ACh; in the data active = activation above about 19%, passing the limit was not always enough
# Target sequence (P11229 whole entry, looked up): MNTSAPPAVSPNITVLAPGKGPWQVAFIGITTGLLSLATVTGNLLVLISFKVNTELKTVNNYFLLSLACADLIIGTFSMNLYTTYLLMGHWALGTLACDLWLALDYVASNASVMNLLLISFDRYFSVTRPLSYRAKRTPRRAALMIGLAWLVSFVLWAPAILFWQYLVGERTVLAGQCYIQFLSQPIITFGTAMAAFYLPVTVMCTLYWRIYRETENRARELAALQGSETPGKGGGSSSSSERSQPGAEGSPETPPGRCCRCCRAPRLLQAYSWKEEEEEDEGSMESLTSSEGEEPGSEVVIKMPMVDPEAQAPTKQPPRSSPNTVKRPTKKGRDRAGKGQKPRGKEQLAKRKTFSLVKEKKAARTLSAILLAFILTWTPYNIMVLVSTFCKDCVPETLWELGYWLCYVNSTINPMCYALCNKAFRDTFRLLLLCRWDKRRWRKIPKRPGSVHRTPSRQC
# CHO-K1 Ca ag – nonselective activator or artifact in parental CHO-K1 cells. Fluo-8 calcium fluorescence; scaled to maximal ATP response, vehicle zero. activation, % at 3 µM. 360,000 tested, 0.48% active; in the data active = activation above about 15%;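 note: untransfected CHO-K1 host cells lacking M1 receptor as counterscreen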
# CHRM1 agonist – human M1 muscarinic receptor agonism | CHO-K1 hM1, Fluo-8 calcium fluorescence, agonist mode; 0% DMSO, 100% acetylcholine EC100 | activation, % at 3 µM | P11229 | AID 588814 | 360,000 tested, 0.33% active;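 active = activation above the run's mean compound activation plus 3 SD, cut at about 16% in these data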;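 note: peak over basal fluorescence ratio within a 140 s kinetic read after compound addition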
# CHO-K1 Ca antag – counter-screen for M1 antagonists: effect in parental CHO-K1 cells | ATP-induced calcium, Fluo-8 fluorescence | inhibition, % at 3 µM | 360,000 tested, 0.6% active;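 active = inhibition above a per-plate cutoff, the plate's mean sample inhibition plus 3 SD, cut at about 24% in these data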;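 note: 0% = DMSO plus EC80 ATP and 100% = DMSO alone without ATP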
# M1 antag – antagonists of human M1 muscarinic receptor; P11229; CHO-K1 hM1, Fluo-8 calcium fluorescence, ACh EC80 antagonist; inhibition, % at 3 µM; 360,000 tested, 1.3% active; AID 588852;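 active = percent inhibition above its own plate's cutoff, namely the mean of that plate's compound wells plus 3 SD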;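 note: peak over basal fluorescence ratio during 140 s after agonist addition; 0% = ACh EC80 plus DMSO and 100% = DMSO alone without agonist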
# CHO-K1 Ca PAM – M1 PAM counterscreen hit in parental CHO-K1 cells; ATP EC20, Fluo-8 calcium fluorescence; 0% at ATP EC20, 100% at ATP max; activation, % at 3 µM; 360,000 tested, 0.02% active;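 active = activation above the run cutoff, the mean activation of all test compounds plus 3 SD, cut at about 40% in these data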;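 note: peak over basal fluorescence ratio in a 140 s read after ATP addition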
# * hit, by the source's call.
SMILES,CHRM1 PAM,CHO-K1 Ca ag,CHRM1 agonist,CHO-K1 Ca antag,M1 antag,CHO-K1 Ca PAM
C/C(=N\NC(=O)CC1N=C(Cc2ccccc2)NNC1=O)c1ccc(C)cc1 (configuration not stated),9,0,-1,0,-7,-3
COc1ccc(CN2CCN(C(=O)C3CCN(S(=O)(=O)c4cccs4)CC3)CC2)c(OC)c1OC,1,3,-13,0,1,2
Nc1c([N+](=O)[O-])c(=O)sc2ccccc12,10,15*,-5,-1,-5,10
N#CNC(=Nc1ccccc1)SCc1ccc(C(=O)O)cc1,7,0,-1,13,0,-10
CC(CCc1ccccc1)NC(=O)c1cccs1 (configuration not stated),23,0,11,29*,-38,-18
CCOC(=O)C1=C(COC(=O)/C=C/c2ccccc2F)NC(=O)NC1C (configuration not stated),-13,2,0,21,27*,-31
CCOC(=O)N1CCC(NCCNC(=O)c2cccs2)CC1,-12,0,31*,4,21,-1
CCN1/C(=C/C(C)=O)Sc2ccc(OC)cc21,6,0,-3,-18,-1,8
Cc1ccc(-c2c(C(=O)N/N=C/c3ccc(OC(C)C)cc3)nnn2-c2nonc2N)cc1,15,14,11,-8,0,18
COc1ccc(C(=O)Nc2ccc3c(c2)OCCO3)cc1Br,4,1,-3,-8,0,-2
COc1cccc(-c2nc(CS(=O)(=O)CC(=O)NCCCN3CC(C)CC(C)C3)c(C)o2)c1 (configuration not stated),-19,0,-6,2,41*,-12
CCOc1ccc(N/C(N)=N/c2nc(C)cc(C)n2)cc1,-19,17*,6,8,16,-4
CC(C)OC(=O)NCCOC(=O)Nc1ccc(Cl)c(Cl)c1,-4,6,1,17,22,8
CCN(CC)CCNC(=O)c1ccc(NC(=O)c2ccc(Cl)c(S(=O)(=O)N3CCCCCC3)c2)cc1,-25,0,-7,-14,100*,5
CC(C)CNC(=O)C(=O)Nc1cc2c3c(c1)C(C)C(=O)N3CCC2 (configuration not stated),9,1,-2,-4,-12,3
CC(=O)O/N=C1\C(=O)N(Cc2ccc(C)cc2)c2ccccc21,10,1,24*,5,-6,17
Cc1ccc2cc(S(=O)(=O)NCCCN3CCOCC3)ccc2c1,8,19*,-12,-1,4,23
COc1ccc(Cl)cc1Cn1c(C)c(C(=O)NCc2ccccc2C(F)(F)F)sc1=O,-11,0,-8,4,14,-9
CCN=C1SC(CC(=O)Nc2ccc3c(c2)OCO3)C(=O)N1CC (configuration not stated),-19,6,1,23,28*,-3
CCOC(=O)c1[nH]c2ccc(C)cc2c1N,-1,0,-1,-14,-5,-1
O=C(Nc1cccc(S(=O)(=O)N2CCCC2)c1)C1CCCN1C(=O)c1cccs1 (configuration not stated),8,0,-6,-14,-11,26
CC(=O)NCCC(=O)N1CCc2c([nH]c3ccccc23)C1c1cccc(C)c1 (configuration not stated),10,6,-6,4,-5,11
C=CCn1c(-c2sccc2C)n[nH]c1=S,10,1,-5,-11,-8,26
CCOc1ccc(-c2c(C(=O)N/N=C/c3ccc(OC(C)C)cc3)nnn2-c2nonc2N)cc1,10,6,21*,-2,5,29
O=C(NC1CCCCC1)N1CCCc2ccccc21,6,0,-1,15,-2,-5
CC(C)/C=C/C(=O)N1CCC(N2CCC(C(=O)N3CCOCC3)CC2)CC1,-10,1,-8,-6,14,-1
Cc1ccc(C)c(N2CCN(C(=O)c3ccc(CS(=O)(=O)c4ccccc4C)o3)CC2)c1,-4,3,-1,25*,18,-8
COc1ccc(C2CC(=O)c3c(O)cc(O)cc3O2)cc1O (configuration not stated),-18,1,-2,14,28*,-13
